Wnt bcat act – activators of Wnt/beta-catenin signaling. Wnt/beta-catenin reporter cell assay, activator, plate reader. activation, % at 9.35 µM. actives 1.2% (n = 300,000); in the data active means activation above about 30%, passing the limit was not always enough; inconclusive means no clear call, values can overlap the other calls;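 further: 0% = neutral control wells and 100% = positive control wells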
Rtt109 Vps75 – inhibitors of Candida albicans Rtt109/Vps75 histone acetyltransferase; Q5AAJ8; AID 540336; inhibition, % at 34.9 µM; actives 0.16% (n = 330,000); purified Rtt109/Vps75, ThioGlo CoA-SH fluorescence, 4 h;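 active means inhibition of at least 50% in every replicate; inconclusive means best replicate reaches 50% inhibition but some replicates fall short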
Target sequence (Q5AAJ8 whole entry, looked up): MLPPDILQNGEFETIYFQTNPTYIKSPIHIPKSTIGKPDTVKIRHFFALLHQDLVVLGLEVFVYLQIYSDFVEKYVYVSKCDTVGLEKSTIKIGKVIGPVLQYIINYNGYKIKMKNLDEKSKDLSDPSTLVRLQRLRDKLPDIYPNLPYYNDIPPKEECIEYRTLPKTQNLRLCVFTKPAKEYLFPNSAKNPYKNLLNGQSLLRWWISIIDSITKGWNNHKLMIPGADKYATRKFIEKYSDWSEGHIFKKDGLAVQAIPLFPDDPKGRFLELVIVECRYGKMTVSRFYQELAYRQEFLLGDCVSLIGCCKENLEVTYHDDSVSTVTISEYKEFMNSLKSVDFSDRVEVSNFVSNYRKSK
esBAF inh – blocks esBAF chromatin remodeling in mouse ES cells; Bmi1-luciferase knock-in reporter, 24 h; 100% = twice the neutral-well signal; reporter increase, % at 12.5 µM; actives 2% (n = 350,000); AID 602393; in the data active means activation above about 40%; inconclusive means no clear call, values can overlap the other calls;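 further: 0% = median of the plate's neutral control wells and 100% = double that signal; a rise in the Bmi1 reporter signal indicates esBAF inhibition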
MITF act – MITF TRPM1 promoter activation in melanoma cells | SK-MEL-5 TRPM1-promoter luciferase, 24 h; % of positive control, neutral wells = 0 | activation, % at 12.5 µM | actives 0.75% (n = 300,000) | AID 588334;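 active means mean activation of at least 80% with every replicate also reaching 80%; inconclusive means mean reaches 80% but some replicate falls short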;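 further: 0% = neutral control wells and 100% = parthenolide positive control wells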
Statin myotox sup – protects C2C12 myotubes from simvastatin toxicity; ATP luminescence, 48 h; scaled: DMSO 0, geranylgeraniol control 100; rescue of ATP level, % at 7.49 µM; actives 0.78% (n = 330,000); AID 602340;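 active means mean ATP rescue above about 67%, or every replicate alone reaching that limit, limit read from the data, passing the limit was not always enough; inconclusive means no clear call, values can overlap the other calls; inactive means mean under the limit and some replicate under it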;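 further: myotubes were challenged with 10 µM simvastatin during compound exposure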
Numbers without * were called inactive; ? = inconclusive; . = no result shown; ! = a repeat was not active. Sampled rows, rich in hits. Any-hit rate of the full collection: about 3.1%.

SMILES | Wnt bcat act | Rtt109 Vps75 | esBAF inh | MITF act | Statin myotox sup
O=C(Nc1ccccc1)Nc1ccc(NC(=O)c2ccccc2O)cc1 | 2 | 3 | 16 | 7 | -35
C/C=C/c1cnc2c(c1)C(=O)N([C@@H](C)CO)C[C@@H](C)[C@@H](CN(C)C(=O)Nc1ccc(F)cc1)O2 | . | . | 1 | . | 5
Cc1ccc(-n2c(C3CC3c3ccc(Cl)cc3)n[nH]c2=S)cc1 (stereo not given) | -3 | -4 | -1 | 10 | 60
COc1cccc(S(=O)(=O)Nc2ccc3c(c2)[C@H]2C[C@@H](CC(=O)NCc4ccc(Cl)cc4)O[C@H](CO)[C@H]2O3)c1 | . | . | 2 | . | -1
CCN1[C@@H]2c3cccc(=O)n3C[C@@H]2[C@@H](CO)[C@@H]1C(=O)N1CCc2ccccc2C1 | . | . | 1 | . | -4
COc1ccc(Cl)cc1NS(=O)(=O)c1c(C)[nH]c(=O)[nH]c1=O | 2 | -4 | -18 | 10 | 87*
O=C(N/N=C/c1ccc2cccc(OCc3ccccc3)c2n1)c1ccc(Br)cc1 | 2 | -8 | . | 1 | .
O=C(Nc1nc2ccc(F)cc2s1)c1cccs1 | 57* | -2 | . | 46 | .
CCC(=O)N1C[C@@H](C)[C@H](OC)CN(C)C(=O)c2ccc(NC(=O)C3CC3)cc2OC[C@H]1C | . | . | 5 | . | 0
CCCC(=O)Nc1ccc2c(c1)C(=O)N(C)C[C@@H](OC)[C@H](C)CN(Cc1nccs1)[C@H](C)CO2 | . | . | 2 | . | -5
O=C(Nc1ccc2ncccc2c1)c1ccccc1Br | . | -4 | 110* | . | -1
COc1ccc(CNC(=O)CCCn2nc(C)c([N+](=O)[O-])c2C)cc1OC | 38* | 0 | . | -2 | .
COc1ccc(S(=O)(=O)NCc2cccnc2)c2ccccc12 | -3 | -2 | -1 | -3 | 94*
O=S(=O)(NCc1csc(-c2cccs2)n1)c1ccc(Cl)cc1 | -2 | 4 | -4 | -4 | 24
CCOC(=O)c1ccc(NC(=O)Nc2ccccn2)cc1 | 15 | -4 | 59* | 102* | -12
CNC(=O)C[C@@H]1CC[C@@H]2[C@@H](COc3ccc(NS(=O)(=O)c4cccc(F)c4)cc3C(=O)N2C)O1 | . | . | 2 | . | -1
CCOc1ccccc1OCCOc1ccccc1OC(C)C | . | -6 | . | 6 | .
C[C@H]1CN([C@@H](C)CO)S(=O)(=O)c2ccc(C3=CCCC3)cc2O[C@@H]1CN(C)Cc1cccnc1 | . | . | -6 | . | -104
COc1cc2c(C(=O)NCCCN3CCN(c4cccc(Cl)c4)CC3)cn(C)c(=O)c2cc1OC | -1 | 4 | 3 | -7 | 122*
CCOc1cc(C(=O)NCCOC)ccc1OC | . | -10 | -6 | -5 | 120*
c1ccc2nc(-c3ccc(-n4ccnc4)cc3)ccc2c1 | 49* | 1 | 14 | 43 | -6
COc1ccc(-c2noc(N3CCCC(C(=O)Nc4ccc(C(C)=O)cc4)C3)n2)cc1 (stereo not given) | 6 | -10 | 48* | 48 | 1
c1ccc(-n2cnnc2SCc2cn3cccnc3n2)cc1 | . | -7 | -4 | 2 | 86*
C(=C\c1ccco1)/c1nc2ccccc2[nH]1 | 52* | -2 | . | -2 | .
COc1ccc(NC(=O)CC2C(=O)N(c3cccc(OC)c3)C(=O)N2C(C)C)cc1 (stereo not given) | 2 | -1 | -2 | 13 | 1
SMILES | Wnt bcat act | Rtt109 Vps75 | esBAF inh | MITF act | Statin myotox sup
O=C(Cc1cccs1)Nc1cccc(-c2nc3ccccc3o2)c1 | 0 | 1 | 7 | 10 | -7
CN(CCCN1CCOCC1)C(=O)c1cc(COc2ccc(F)cc2F)on1 | -4 | -4 | 1 | 6 | 7
Cc1ccccc1NC(=O)COC(=O)C1(C)CC1(Cl)Cl (stereo not given) | 0 | . | . | 9 | .
CCn1c(-c2ccccc2)csc1=Nc1ccc(O)cc1 | 66* | 15 | . | 60 | .
Cc1noc(C)c1NC(=O)N(C)C[C@H]1Oc2ccc(NC(=O)Cc3ccccc3)cc2CC(=O)N([C@@H](C)CO)C[C@H]1C | . | . | -1 | . | -6
COc1ccc(NC(=O)c2ccc3c(c2)OCO3)cc1Cl | . | -3 | . | 88* | .
O=C(Nc1ccc2nc3n(c(=O)c2c1)CCCC3)c1ccccc1F | 11 | 3 | 45* | 39 | -7
Cc1ccc(S(=O)(=O)N2CCN(Cc3nc4sc(C)c(C)c4c(=O)[nH]3)CC2)cc1 | . | . | -5 | -5 | 23
C[C@@H]1CN([C@H](C)CO)C(=O)Cc2cc(NC(=O)CCCCCC(=O)Nc3ccccc3N)ccc2O[C@H]1CN(C)CC1CCCCC1 | . | . | -14 | . | 88*
Nc1c(-c2cccc(Cl)c2)cnn1-c1ccccc1 | 14 | . | 52* | 68 | -1
Cc1ccc2oc(C(=O)N3CCCCCC3)c(C)c2c1 | 29 | -4 | 64* | 124* | -14
Cc1ccc(C2=N/C(=C\N3CCCCC3)C(=O)O2)cc1 | 63* | 1 | 36 | ? | -4
CCOc1ccc(CNn2nnnc2N)cc1 | -4 | -1 | -6 | -5 | 119*
CC(=O)c1cccc(NC(=O)c2sc3nc4n(c(=O)c3c2C)CCCCC4)c1 | 0 | 11 | 16 | 23 | -23
CSc1ccccc1OCc1cc(C(=O)N(C)Cc2ccncn2)no1 | 16 | -4 | . | 117* | .
CNC(=O)C[C@@H]1CC[C@@H]2[C@@H](COc3ccc(NC(=O)c4cccc(OC)c4)cc3C(=O)N2C)O1 | . | . | -1 | . | 1
C[C@@H]1CN([C@H](C)CO)C(=O)Cc2cc(NC(=O)C3CCCCC3)ccc2O[C@H]1CN(C)Cc1ccc(Cl)c(Cl)c1 | . | . | 1 | . | 139*
C[C@H](CO)N1C[C@H](C)[C@@H](CN(C)C(=O)CCC(F)(F)F)OCCCC[C@H](C)Oc2ccc(NC(=O)NC3CCCCC3)cc2C1=O | . | . | 0 | . | .
COc1ccc(N2CCN(C(=O)COC(=O)[C@@H](NC(=O)OCc3ccccc3)C(C)C)CC2)cc1 | -2 | 5 | -6 | -7 | -1
O=C(c1ccc2c3n(nc2c1)-c1ccc(Cl)cc1CO3)N1CCOCC1 | 33* | -3 | 73* | 126* | -29
COc1cccc(OCCCCSc2ncccn2)c1 | . | -1 | 55* | 41 | 11
COc1cccc(-c2ccc3c(c2)[C@@H]2[C@@H](CCN2C(=O)c2cnccn2)[C@@H](CO)N3)c1 | . | . | 13 | . | -16
Cc1ccc(S(=O)(=O)Nc2ccc3c(c2)C(=O)N([C@@H](C)CO)C[C@H](C)[C@@H](CN(C)C(=O)c2ccccc2)OCCCC[C@H](C)O3)cc1 | . | . | 0 | . | .
O=C(C/C=N/OCc1ccc(Cl)cc1Cl)c1ccccc1 | . | 65* | 7 | . | 7
Cc1nc(NC(=O)c2cc3ccccc3o2)ccc1Br | 14 | -7 | 69* | 63 | -8
CO[C@@H]1CN(C)C(=O)c2cc(NC(=O)Nc3ccccc3Cl)ccc2OC[C@@H](C)N(Cc2ccccc2C(=O)O)C[C@H]1C | . | . | 1 | . | -2
CCc1nnc(NC(=O)c2ccc(-c3ccccc3Cl)o2)s1 | . | . | 53* | . | -11

Source: PubChem BioAssay (Broad Institute)
